Data on ten molecules can be found in ChEMBL document CHEMBL2218924, “A broad activity screen in support of a chemogenomic map for kinase signalling research and drug discovery” (Biochem J, 2013).

In assay [1] the target is T1, Serine/threonine-protein kinase 17A (Homo sapiens) (UniProt Q9UEE5).
T1 sequence (whole entry): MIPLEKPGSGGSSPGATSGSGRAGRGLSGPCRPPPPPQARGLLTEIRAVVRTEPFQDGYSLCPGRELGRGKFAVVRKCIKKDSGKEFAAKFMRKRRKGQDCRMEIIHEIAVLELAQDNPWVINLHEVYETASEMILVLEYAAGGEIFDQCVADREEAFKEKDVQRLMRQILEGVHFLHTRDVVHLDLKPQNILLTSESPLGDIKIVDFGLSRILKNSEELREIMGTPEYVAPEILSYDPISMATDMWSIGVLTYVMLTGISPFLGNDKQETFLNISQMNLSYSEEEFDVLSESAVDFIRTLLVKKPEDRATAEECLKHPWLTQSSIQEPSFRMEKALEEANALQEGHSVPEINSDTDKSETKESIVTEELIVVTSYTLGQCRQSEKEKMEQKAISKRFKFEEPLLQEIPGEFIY
The note with it: at 10 µM.

Assay [2] addresses T2, Dual specificity tyrosine-phosphorylation-regulated kinase 2 (Homo sapiens) (UniProt Q92630).
T2 sequence (whole entry): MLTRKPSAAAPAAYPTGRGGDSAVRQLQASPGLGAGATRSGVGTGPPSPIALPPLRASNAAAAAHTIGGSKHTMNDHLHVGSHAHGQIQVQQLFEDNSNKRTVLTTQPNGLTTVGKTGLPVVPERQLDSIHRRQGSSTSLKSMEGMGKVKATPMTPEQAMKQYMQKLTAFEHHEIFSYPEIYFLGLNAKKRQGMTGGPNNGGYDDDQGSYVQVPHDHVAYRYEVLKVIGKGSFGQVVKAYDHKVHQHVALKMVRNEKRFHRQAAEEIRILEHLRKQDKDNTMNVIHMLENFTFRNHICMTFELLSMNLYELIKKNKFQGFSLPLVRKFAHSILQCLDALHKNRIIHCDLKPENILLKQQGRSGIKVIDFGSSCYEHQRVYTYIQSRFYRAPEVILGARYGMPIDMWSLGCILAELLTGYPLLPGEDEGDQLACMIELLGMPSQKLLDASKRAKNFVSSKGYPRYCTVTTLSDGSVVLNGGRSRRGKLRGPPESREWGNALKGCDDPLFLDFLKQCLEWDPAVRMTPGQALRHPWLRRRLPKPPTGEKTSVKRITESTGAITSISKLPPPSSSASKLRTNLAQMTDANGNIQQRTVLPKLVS
The note with it: at 1 µM.

Assay [3] deals with T2, Dual specificity tyrosine-phosphorylation-regulated kinase 2 (Homo sapiens). The note with it: at 10 µM.
Assay [4] concerns the target T3, Ephrin type-A receptor 1 (Homo sapiens) (UniProt P21709).
T3 sequence (whole entry): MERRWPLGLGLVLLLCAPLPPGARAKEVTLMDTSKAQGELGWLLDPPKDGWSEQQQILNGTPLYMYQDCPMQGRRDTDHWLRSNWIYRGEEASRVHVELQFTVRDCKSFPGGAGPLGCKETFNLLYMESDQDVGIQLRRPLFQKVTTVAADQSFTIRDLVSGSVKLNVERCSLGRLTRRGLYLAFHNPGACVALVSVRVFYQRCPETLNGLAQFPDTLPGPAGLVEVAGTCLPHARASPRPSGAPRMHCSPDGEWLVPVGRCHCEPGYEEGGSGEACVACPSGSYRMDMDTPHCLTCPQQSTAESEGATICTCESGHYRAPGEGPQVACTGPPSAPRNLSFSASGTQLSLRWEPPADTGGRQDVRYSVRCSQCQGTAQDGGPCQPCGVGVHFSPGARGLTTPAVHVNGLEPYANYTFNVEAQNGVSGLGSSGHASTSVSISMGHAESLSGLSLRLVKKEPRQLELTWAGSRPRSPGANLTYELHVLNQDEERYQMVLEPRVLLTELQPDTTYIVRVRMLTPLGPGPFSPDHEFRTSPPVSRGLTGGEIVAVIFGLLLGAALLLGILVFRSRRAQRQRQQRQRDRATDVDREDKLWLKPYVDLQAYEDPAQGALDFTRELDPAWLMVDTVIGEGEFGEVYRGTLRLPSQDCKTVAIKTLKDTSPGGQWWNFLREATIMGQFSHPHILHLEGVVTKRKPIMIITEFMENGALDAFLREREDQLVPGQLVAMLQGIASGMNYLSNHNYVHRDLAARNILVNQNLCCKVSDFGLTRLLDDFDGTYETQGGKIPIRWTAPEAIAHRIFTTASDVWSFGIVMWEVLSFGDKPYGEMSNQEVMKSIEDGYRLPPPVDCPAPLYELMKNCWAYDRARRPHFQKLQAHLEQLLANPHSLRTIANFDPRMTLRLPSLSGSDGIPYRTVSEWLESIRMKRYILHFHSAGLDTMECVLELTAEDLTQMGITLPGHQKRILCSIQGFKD
The note with it: at 1 µM.

Assay [5] deals with T3, Ephrin type-A receptor 1 (Homo sapiens). The note with it: at 10 µM.
Assay [6] concerns the target Ephrin type-A receptor 2 (Homo sapiens) (UniProt P29317). The note with it: at 1 µM.
Assay [7] shares this target. The settings on record: at 10 µM.
In assay [8] the target is T4, Ephrin type-A receptor 3 (Homo sapiens) (UniProt P29320).
T4 sequence (whole entry): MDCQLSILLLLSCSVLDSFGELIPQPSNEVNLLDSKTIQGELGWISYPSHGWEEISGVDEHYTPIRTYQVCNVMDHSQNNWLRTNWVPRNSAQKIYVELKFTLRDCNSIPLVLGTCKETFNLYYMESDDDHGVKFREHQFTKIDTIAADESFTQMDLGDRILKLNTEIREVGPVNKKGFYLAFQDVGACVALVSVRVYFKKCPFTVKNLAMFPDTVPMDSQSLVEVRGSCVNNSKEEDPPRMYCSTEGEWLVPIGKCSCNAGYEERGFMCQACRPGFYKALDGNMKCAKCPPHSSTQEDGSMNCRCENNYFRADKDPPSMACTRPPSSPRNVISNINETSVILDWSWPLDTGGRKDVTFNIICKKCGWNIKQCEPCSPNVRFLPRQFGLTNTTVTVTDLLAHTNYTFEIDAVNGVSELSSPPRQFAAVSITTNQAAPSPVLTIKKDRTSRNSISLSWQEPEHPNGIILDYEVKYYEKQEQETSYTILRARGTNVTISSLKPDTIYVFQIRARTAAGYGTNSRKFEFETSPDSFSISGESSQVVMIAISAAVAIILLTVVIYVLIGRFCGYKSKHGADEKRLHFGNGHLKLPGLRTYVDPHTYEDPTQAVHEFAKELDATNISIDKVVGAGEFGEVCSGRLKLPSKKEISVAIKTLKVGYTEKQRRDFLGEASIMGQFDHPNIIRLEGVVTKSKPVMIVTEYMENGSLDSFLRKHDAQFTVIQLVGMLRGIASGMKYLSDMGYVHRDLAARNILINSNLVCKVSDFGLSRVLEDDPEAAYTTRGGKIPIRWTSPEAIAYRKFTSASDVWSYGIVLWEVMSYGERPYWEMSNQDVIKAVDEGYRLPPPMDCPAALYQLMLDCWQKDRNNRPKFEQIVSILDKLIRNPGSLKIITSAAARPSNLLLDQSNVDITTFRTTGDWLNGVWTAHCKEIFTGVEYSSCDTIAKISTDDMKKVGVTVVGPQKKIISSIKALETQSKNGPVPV
The settings on record: at 1 µM.

Assay [9] deals with Epidermal growth factor receptor (Homo sapiens) (UniProt P00533). The settings on record: at 1 µM.
Chain of Epidermal growth factor receptor (Homo sapiens) (P00533 whole entry): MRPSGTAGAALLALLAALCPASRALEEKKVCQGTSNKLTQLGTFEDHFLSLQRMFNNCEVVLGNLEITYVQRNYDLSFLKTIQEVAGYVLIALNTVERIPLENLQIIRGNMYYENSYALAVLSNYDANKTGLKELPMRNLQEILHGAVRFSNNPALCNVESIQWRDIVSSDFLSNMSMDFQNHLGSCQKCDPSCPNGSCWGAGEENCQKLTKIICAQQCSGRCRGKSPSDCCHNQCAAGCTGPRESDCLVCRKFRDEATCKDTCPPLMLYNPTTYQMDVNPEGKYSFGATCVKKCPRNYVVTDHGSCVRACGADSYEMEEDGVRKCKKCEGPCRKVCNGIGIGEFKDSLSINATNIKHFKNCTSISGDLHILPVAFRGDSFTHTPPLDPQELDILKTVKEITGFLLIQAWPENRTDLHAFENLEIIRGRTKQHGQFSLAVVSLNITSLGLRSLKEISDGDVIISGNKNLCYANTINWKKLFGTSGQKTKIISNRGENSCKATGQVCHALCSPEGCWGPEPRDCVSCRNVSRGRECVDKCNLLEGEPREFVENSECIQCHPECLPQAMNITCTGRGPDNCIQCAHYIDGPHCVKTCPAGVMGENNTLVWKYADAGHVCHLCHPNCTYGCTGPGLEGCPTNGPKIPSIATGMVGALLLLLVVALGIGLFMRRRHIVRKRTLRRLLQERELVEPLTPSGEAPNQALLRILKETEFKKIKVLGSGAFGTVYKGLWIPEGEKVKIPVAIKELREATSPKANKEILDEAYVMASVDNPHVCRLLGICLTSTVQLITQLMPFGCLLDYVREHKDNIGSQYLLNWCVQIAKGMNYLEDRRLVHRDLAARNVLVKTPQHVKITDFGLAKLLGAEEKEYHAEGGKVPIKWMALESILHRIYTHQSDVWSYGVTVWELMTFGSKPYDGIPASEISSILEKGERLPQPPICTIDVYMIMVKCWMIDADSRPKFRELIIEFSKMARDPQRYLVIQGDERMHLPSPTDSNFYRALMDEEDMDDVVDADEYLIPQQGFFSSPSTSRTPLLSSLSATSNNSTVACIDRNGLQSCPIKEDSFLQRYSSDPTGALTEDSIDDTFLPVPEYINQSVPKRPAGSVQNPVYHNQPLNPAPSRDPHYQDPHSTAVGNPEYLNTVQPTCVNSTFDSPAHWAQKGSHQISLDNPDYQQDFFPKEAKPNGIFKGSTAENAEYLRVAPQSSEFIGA
Assay [10] shares this target. The note with it: at 10 µM.

Chain of Ephrin type-A receptor 2 (Homo sapiens) (P29317 whole entry): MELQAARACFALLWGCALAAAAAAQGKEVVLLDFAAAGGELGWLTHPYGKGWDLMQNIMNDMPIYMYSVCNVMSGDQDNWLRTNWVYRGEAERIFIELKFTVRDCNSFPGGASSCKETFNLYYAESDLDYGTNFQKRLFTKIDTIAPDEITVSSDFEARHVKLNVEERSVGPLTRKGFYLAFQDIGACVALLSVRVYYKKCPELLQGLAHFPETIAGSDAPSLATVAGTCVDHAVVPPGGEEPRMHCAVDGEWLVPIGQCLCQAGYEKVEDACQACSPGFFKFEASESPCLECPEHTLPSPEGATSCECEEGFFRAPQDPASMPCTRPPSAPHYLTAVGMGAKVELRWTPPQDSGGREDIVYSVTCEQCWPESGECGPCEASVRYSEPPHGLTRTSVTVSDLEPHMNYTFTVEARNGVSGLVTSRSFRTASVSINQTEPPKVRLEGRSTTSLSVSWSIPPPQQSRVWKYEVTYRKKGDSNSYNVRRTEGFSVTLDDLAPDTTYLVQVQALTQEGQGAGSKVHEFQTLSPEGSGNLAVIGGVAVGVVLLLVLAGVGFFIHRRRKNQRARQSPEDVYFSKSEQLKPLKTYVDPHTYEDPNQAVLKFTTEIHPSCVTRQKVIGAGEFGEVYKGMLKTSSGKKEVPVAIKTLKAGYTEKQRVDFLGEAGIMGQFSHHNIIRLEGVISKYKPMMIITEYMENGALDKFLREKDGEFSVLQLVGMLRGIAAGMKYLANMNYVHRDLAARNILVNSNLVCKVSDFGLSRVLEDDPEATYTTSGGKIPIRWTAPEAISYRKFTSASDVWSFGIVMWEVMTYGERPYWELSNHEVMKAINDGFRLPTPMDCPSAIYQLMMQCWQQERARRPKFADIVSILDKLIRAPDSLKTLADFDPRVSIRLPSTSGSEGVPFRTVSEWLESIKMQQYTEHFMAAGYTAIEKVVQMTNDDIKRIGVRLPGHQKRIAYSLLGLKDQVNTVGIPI

Take `CNc1cc2c(Nc3cccc(Br)c3)ncnc2cn1`: the residual activity in [1] turned out to be 11%; in assay [2], 90%; in assay [3], 86%; in assay [4], 72%; in assay [5], 59%; in assay [6], 94%. Besides, the values for the residual activity in assay [7] and in [8] were 75% and 93%, respectively.
As to `CCN(CC)CCCCN1c2ccccc2Oc2ccc(Cl)cc21`, the residual activity in assay [1] turned out to be 138%; in [2] it was 105%; in assay [3] it was 103%; in [9], 124%; in [10], 127%; in assay [4] it was 102%. Moreover, the residual activity in assay [5] was 124%; in assay [6], 108%; in [7], 109%; in assay [8], 113%.
As for `COc1cc2ncnc(N3CCN(C(=O)Nc4ccc(Oc5ccccc5)cc4)CC3)c2cc1OC`, the residual activity in [1] worked out at 101%; in [2] it was 92%; in assay [3], 98%; in assay [4], 85%; in [5], 76%; in [6], 101%. Besides, the residual activity was found to be 109% in [7] and 98% in assay [8].
For the molecule `COc1ccc(CNc2nc(N(CCO)CCO)nc3c2ncn3C(C)C)cc1`, the residual activity was 85% in assay [1]; 87% in assay [2]; 67% in [3]; 97% in assay [9]; 116% in [10]; 95% in [4]. The residual activity came to 81% in assay [5], 95% in [6], 117% in assay [7] and 82% in assay [8].
In the case of `CO[C@@H]1[C@H](N(C)C(=O)c2ccccc2)C[C@H]2O[C@]1(C)n1c3ccccc3c3c4c(c5c6ccccc6n2c5c31)C(=O)NC4`, the residual activity stood at 9% in [1]; 90% in assay [2]; 88% in assay [3]; 101% in [9]; 87% in assay [4]; 81% in assay [5]. Also, the results for the residual activity in [6], in [7] and in assay [8] were 97%, 95% and 97%, respectively.
In the case of `COc1cc2ncnc(Nc3ccc(Oc4ccccc4)cc3)c2cc1OC`, the residual activity is 124% in [1]; 99% in [2]; 95% in assay [3]; -1% in assay [9]; -2% in [10]; 98% in assay [4]. In addition, the residual activity in [5] worked out at 81%; in assay [6] it was 95%; in assay [7], 116%; in assay [8] it was 98%.
For `CO[C@H]1C[C@@H]2CC[C@@H](C)[C@@](O)(O2)C(=O)C(=O)N2CCCC[C@H]2C(=O)O[C@H]([C@H](C)C[C@@H]2CC[C@@H](O)[C@H](OC)C2)CC(=O)[C@H](C)/C=C(\C)[C@@H](O)[C@@H](OC)C(=O)[C@H](C)C[C@H](C)/C=C/C=C/C=C/1C`, the residual activity in assay [1] was 149%; in assay [2], 99%; in assay [3], 101%; in assay [4], 84%; in assay [5], 65%; in [6], 110%. Besides, the results for the residual activity in assay [7] and in [8] were 120% and 103%, respectively.
For `O=[N+]([O-])c1ccc(-c2nc(-c3ccc(F)cc3)c(-c3ccncc3)[nH]2)cc1`, the residual activity in [1] was found to be 104%; in [2], 100%; in assay [3] it was 91%; in assay [9] it was 87%; in assay [10] it was 95%; in assay [4], 83%. For the same molecule, the residual activity in assay [5] turned out to be 92%; in [6] it was 89%; in [7], 97%; in assay [8], 99%.
Consider `O=C1c2ccccc2-[n+]2ccc3c([nH]c4ccccc43)c21`, for which the residual activity in [1] turned out to be 114%; in assay [2], 99%; in [3], 92%; in [4] it was 78%; in assay [5], 91%; in assay [6], 89%. Also, the residual activity amounted to 101% in assay [7] and 89% in assay [8].
In the case of `O=C(Nc1cccc(Nc2nccc(Nc3cccc(C(F)(F)F)c3)n2)c1)C1CC1`, the residual activity in assay [1] turned out to be 10%; in [2], 95%; in assay [3] it was 96%; in assay [9], 61%; in assay [10], 19%; in [4], 22%. Moreover, the residual activity in [5] is 22%; in assay [6], 79%; in [7], 19%; in [8], 95%.

In general, residual activity refers to the signal under treatment as a percentage of the control signal.
